# Only some compounds are listed: those with a hit (about 0.41% of all), similar ones and a draw of the others.
# aGal spleen mod: alpha-galactosidase A (human) modulation; P06280; human spleen homogenate, 4MU-alpha-Gal fluorescence, 40 min; Potency, µM (top dose mostly 80 µM), for inactives: at the highest dose activity change, negative = inhibition, hits mostly inhibitors; 240,000 compounds, 0.008% hits;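 further: potency means the concentration at half of the fitted maximal effect; 0% = enzyme with vehicle and -100% = no enzyme basal signal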
# Target sequence (P06280 32-429 limits assumed): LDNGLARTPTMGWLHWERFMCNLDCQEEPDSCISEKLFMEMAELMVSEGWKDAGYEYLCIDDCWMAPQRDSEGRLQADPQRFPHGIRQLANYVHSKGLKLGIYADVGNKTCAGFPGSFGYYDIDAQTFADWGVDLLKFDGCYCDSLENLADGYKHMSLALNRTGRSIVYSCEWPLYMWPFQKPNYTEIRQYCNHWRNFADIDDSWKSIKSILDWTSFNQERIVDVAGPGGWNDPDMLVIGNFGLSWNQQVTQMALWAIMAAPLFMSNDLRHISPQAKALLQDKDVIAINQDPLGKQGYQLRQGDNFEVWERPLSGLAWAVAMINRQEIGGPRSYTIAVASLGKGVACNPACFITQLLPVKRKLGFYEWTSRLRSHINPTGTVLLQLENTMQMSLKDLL
#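 Inhibition or activation of alpha-galactosidase in human spleen homogenate is scored by 4-MU fluorescence after 40 min at 37C, pH 5.0, with 1 mM substrate. AC50s come from concentration-response fitted to the Hill equation.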
# aGlu spleen mod: inhibitors or activators of human alpha-glucosidase in spleen homogenate; human spleen homogenate, 4-MU-alpha-glucoside fluorescence; Potency, µM (highest dose often 79.9 µM), without a hit: at the top dose activity change, negative = inhibition, hits mostly inhibitors; 240,000 compounds, 0.006% hits; AID 2112;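 further: potency means the concentration at half of the fitted maximal effect; 0% = enzyme with vehicle and -100% = no enzyme basal signal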
#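 Human spleen homogenate (1 ug) incubated with compounds and 1 mM 4-methylumbelliferyl-alpha-D-glucopyranoside in pH 5.0 citrate/phosphate buffer, 37 C, 40 min. Stopped at pH 10; 4-MU fluorescence (Ex 365/Em 440 nm); AC50 by Hill fit.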
# GAA glycogen: alters human alpha-glucosidase cleavage of glycogen; recombinant GAA, glycogen substrate, Amplex Red glucose oxidase fluorescence; Potency, µM (titrated, usually from 76.4 µM), inactives show at the top dose activity change, negative = inhibition, hits mostly inhibitors; 300,000 compounds, 0.38% hits; AID 2100;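 further: potency means the concentration at half of the fitted maximal effect; 0% = full enzyme reaction and -100% = no-enzyme basal signal; the screen sought inhibitors and activators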
#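 Recombinant human enzyme (4 nM); glycogen substrate; 37 C, 40 min, pH 5.0. Readout: coupled glucose oxidase/Amplex Red fluorescence.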
# GLA inh pH 4.5: inhibitors of human alpha-galactosidase A at pH 4.5 | P06280 | purified enzyme, 4-MU-alpha-Gal fluorescence, pH 4.5 | activity change, negative = inhibition, % at 105 µM | 230,000 tested, under 10 active | AID 1467;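 further: 0% = full activity with enzyme and -100% = basal without enzyme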
# GAA inhib: alpha-glucosidase (human) inhibition | AID 1466 | purified human GAA, 4-MU-alpha-glucoside fluorescence | Potency, µM (doses to about 76.9 µM), inactives show at the highest dose activity change, negative = inhibition, actives largely listed as inhibitors | 200,000 compounds, 0.005% hits;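 further: potency means the concentration at half of the fitted maximal effect; plate controls were uninhibited enzyme wells for no effect and no-enzyme background for full effect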
#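 Fluorogenic assay: 4 nM human alpha-glucosidase with 400 uM 4-methylumbelliferyl-alpha-D-pyranoside in 50 mM citrate/phosphate, 0.005% Tween-20, pH 5.0, 20 min at room temperature. Compounds tested up to 77 uM; AC50 from Hill fits.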
# N370S GC: inhibits or activates N370S mutant glucocerebrosidase | N370S GC spleen homogenate, 4MU-glucoside fluorescence | 330,000 compounds, 0.092% hits | Potency, µM (doses to about 59.4 µM), for the others: at the top dose activity change, negative = inhibition, hits mostly inhibitors;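 further: potency means the concentration at half of the fitted maximal effect; 0% = full enzyme activity and -100% = no enzyme basal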
# The depositor's hits bear a star; ? = inconclusive; . = not tested or not shown; [ ] = another dose, or the depositor's remark. The call rests on the fitted dose curve; in most records, active means well fitted curve in the direction sought with a large enough effect; inconclusive means small, poorly fitted or top-dose-only effect, or another doubt; inactive means no such curve, though single readings can be large; an effect the other way counts as inactive or inconclusive.
SMILES,aGal spleen mod,aGlu spleen mod,GAA glycogen,GLA inh pH 4.5,GAA inhib,N370S GC
Cc1nc(N)sc1-c1csc(N(C)c2ccc(O)cc2)n1,0%,-1%,25µM*,-18,1%,-26%
COc1ccc(-n2cc(CNCCc3ncc(C)[nH]3)c(-c3ccccc3Cl)n2)cc1,0%,-2%,7.1µM*,4,-3%,-4%
CCCCC(C)/C=C(C)/C=C(\C)C(=O)NC1=CC(O)(/C=C/C=C/C=C/C(=O)NC2=C(O)CCC2=O)C2OC2C1=O (stereo unspecified),-11%,-1%,.,.,.,-14%
Cc1ccc(-c2nc3cccc(C)n3c2Nc2ccc3c(c2)OCO3)o1,.,.,1.8µM*,.,.,.
N#Cc1cc(-c2ccccc2)oc1/N=C/c1ccccc1O,1%,-7%,?,3,-6%,4%
O=C(O)c1ccccc1OS(=O)(=O)O,6%,0%,.,.,.,-6%
COc1ccc(C2CC(c3ccccc3)Oc3cc4c(cc32)OCO4)cc1 (stereo unspecified),3%,-10%,.,.,.,0%
CCOC(=O)C1=C(c2ccccc2)N(C)C(=O)NC1c1ccc(O)c(OC)c1 (stereo unspecified),5%,4%,?,-4,-5%,3%
COc1ccccc1C1Nc2cccc3cccc(c23)N1,2%,0%,16µM*,0,-3%,-6%
O=C1Cc2cc(S(=O)(=O)N3CCN(c4ccc(C(F)(F)F)cc4)CC3)ccc2N1,.,.,-25%[76.3 µM],.,.,.
CCOC(=O)c1c(N)sc2c1CCCC2,4%,-8%,35µM*,2,2%,-2%
COc1ccc2[nH]cc(CCNc3nc(-c4cccnc4)nc4ccccc34)c2c1,-14%,-4%,.,.,.,13µM*
Cc1ccc(S(=O)(=O)N2CCN(CC(=O)N/N=C/c3ccc(C)o3)CC2)cc1,7%,-9%,-24%,-1,?,-5%
O=[N+]([O-])c1cc(C(F)(F)F)ccc1NCCc1c[nH]c2ccc(O)cc12,1%,-6%,9.9µM*,-17,-8%,13%
N#CCCCS(=O)(=O)c1nnnn1-c1ccc(F)cc1Br,-4%,7%,.,1,.,-13%
CC(=O)N1CCN(c2ccc(NC(=O)C(c3ccccc3)c3ccccc3)cc2)CC1,.,.,-2%[76.3 µM],.,.,13µM*
Cc1ccccc1C(=O)NN1C(=O)CSC1=S,6%,4%,?,-5,-1%,-7%
O=C(O)CN(CC(=O)O)c1ccccc1OCCOc1ccccc1N(CC(=O)O)CC(=O)O,-12%,-1%,.,.,.,-6%
C#CCOCCOCCOCCNc1nc(N2CCN(C(=O)CCCCCCCCCCNC(=O)[C@H](CCCCN)n3cc(C)nn3)CC2)nc(N2CCN(C(=O)CCCCCCCCCCNC(=O)[C@H](CCCN=C(N)N)n3cc(C[C@@H](C)CC)nn3)CC2)n1,.,.,.,.,.,7.9µM*
O=C(Nc1ccccc1)Nc1ccc2ocnc2c1,6%,3%,-13%,-4,0%,1%
O=c1c2ccccc2nc(COc2ccccc2)n1/N=C/c1ccc(O)c(O)c1,-16%,-6%,16µM*,-6,.,0%
CCOc1ccc(NC(=S)N(CCc2c(C)[nH]c3ccc(C)cc23)Cc2ccncc2)cc1,2%,3%,-14%,-18,-11%,14µM*
CCOC(=O)c1ccc(N2C(=O)CC(Nc3ccc(O)cc3)C2=O)cc1 (stereo unspecified),-4%,-6%,10µM*,7,.,-18%
CCc1ccc(NC2CC(=O)N(CCc3ccc(OC)c(OC)c3)C2=O)cc1 (stereo unspecified),-17%,-14%,-21%,-17,4%,20%
COc1cccc(/C=N/c2oc(-c3ccccc3)cc2C#N)c1O,2%,-8%,28µM*,-11,-4%,-16%
SMILES,aGal spleen mod,aGlu spleen mod,GAA glycogen,GLA inh pH 4.5,GAA inhib,N370S GC
CCOc1cc(C2C3=C(CCCC3=O)NC3=C2C(=O)CCC3)cc(Cl)c1O,-7%,-12%,35µM*,-4,-4%,-14%
O=c1cc(CSc2ccc(Cl)cc2)[nH]c2[nH]n(-c3ccccc3)c(=O)c12,0%,-14%,?,-8,.,-3%
CN1CCN(Cc2nc3ccccc3c(=O)n2Cc2nc(-c3ccc4ccccc4c3)cs2)CC1,-3%,-8%,13%,3,?,11µM*
Cc1ccn2c(Nc3ccccc3)c(-c3ccccn3)nc2c1,2%,4%,?,-4,-12%,3%
COc1cc(/C=N/NC(=O)c2nonc2C)ccc1O,-6%,-2%,?,-2,?,-3%
COc1ccccc1N1C(=O)CC(N(O)c2ccccc2)C1=O (stereo unspecified),-2%,0%,?,-1,1%,-2%
NC(C(=O)O)(c1ccc(P(=O)(O)O)cc1)C1CC1 (stereo unspecified),0%,2%,.,.,.,-3%
C#C[C@]1(O)CC[C@H]2C3CCC4=Cc5oncc5CC4(C)C3CCC21C (stereo partly specified),13%,5%,.,-6,.,2%
Cc1ccc(/C=N\Nc2nc3ccc(Cl)cc3[nH]2)o1,1%,3%,6.3µM*,2,9%,-4%
Cc1cc(O)ccc1N=Cc1c(C(F)(F)F)[nH][nH]c1=O,-2%,3%,22µM*,3,-11%,-5%
O=C(N/N=C/c1ccncc1)c1nc(-c2ccccc2)n2c1CCCCC2,5%,1%,-1%,-5,-6%,10%
CCOc1ccccc1CNc1ccc(O)cc1,5%,4%,?,-2,-4%,5.6µM*
CCCCc1nc2c(c3c1C[C@H](C)OC3)CN(C(=O)C1CC1)CC2,3%[17.5 µM],5%[17.4 µM],.,5,.,-11%[12.8 µM]

# Source: PubChem
